In PubChem BioAssay AID763 (NMMLSC, 2007):
Activity calls are given as the source filed them. The rule behind the calls is not given here.

target: fMet-Leu-Phe receptor (Homo sapiens) (UniProt P21462); test: FPR1 fluorescent ligand binding inhibitors, SAR follow-up, selectivity assay for FPRL1 ligand SAR project, cell-based, single concentration (AID 763); settings: FPR1-expressing cells, active compounds read high; at 5.4 µM unless noted
Sequence (P21462 whole entry, looked up): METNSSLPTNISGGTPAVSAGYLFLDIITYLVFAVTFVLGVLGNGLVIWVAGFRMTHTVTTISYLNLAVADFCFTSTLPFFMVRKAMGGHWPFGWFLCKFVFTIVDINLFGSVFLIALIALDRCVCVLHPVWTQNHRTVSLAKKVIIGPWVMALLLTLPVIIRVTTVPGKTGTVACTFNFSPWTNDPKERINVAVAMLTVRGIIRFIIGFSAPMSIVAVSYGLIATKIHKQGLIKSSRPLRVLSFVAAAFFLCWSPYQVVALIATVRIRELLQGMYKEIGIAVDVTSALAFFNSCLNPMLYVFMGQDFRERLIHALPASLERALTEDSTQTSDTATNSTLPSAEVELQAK

inhibition, inactive:
COc1ccc(-c2cn3cccnc3n2)cc1NC(=O)c1ccc(C(F)(F)F)cc1 3.7%
COc1ccc(-c2nc(N3CCN(Cc4ccc(Cl)cc4)CC3)[nH]c(=O)c2C#N)cc1 -5.9% [at 5.1 µM]
O=C(O)CCC(=O)N1CCN(c2nc(-c3ccccc3)c3cc(Br)ccc3n2)CC1 -0.5% [at 4.7 µM]
Clc1ccc2nc(N3CCN(c4ccccc4)CC3)nc(-c3ccccc3)c2c1 1.7% [at 5.5 µM]
CCOCC(=O)Nc1cc(-c2cn3cccnc3n2)ccc1OC 2.3% [at 6.8 µM]
FC(F)(F)c1cc(-c2cccs2)nc(N2CCN(Cc3ccccc3)CC2)n1 0.4% [at 5.5 µM]
Cc1ccc2nc(N3CCN(c4ccccc4)CC3)nc(-c3ccccc3)c2c1 0.6% [at 5.8 µM]
COc1ccc(C2CC(=O)c3cnc(N4CCN(Cc5ccc6c(c5)OCO6)CC4)nc3C2)cc1OC (stereo not drawn) -0.9% [at 4.4 µM]
COc1ccc(-c2cc(C(F)(F)F)nc(N3CCN(C(c4ccccc4)c4ccccc4)CC3)n2)cc1OC -2.6% [at 4.2 µM]
CCOC(=O)N1CCN(c2nc(-c3ccc(Cl)cc3)cc(C(F)(F)F)n2)CC1 -2.8%
COc1ccc(-c2cn3cccnc3n2)cc1NC(=O)C1CC1 -2.9% [at 7.2 µM]
COc1ccccc1-c1cc(C(F)(F)F)nc(N2CCN(C(c3ccccc3)c3ccccc3)CC2)n1 6.5% [at 4.4 µM]
Cc1ccc(-c2cc(C(F)F)nc(N3CCN(Cc4ccccc4)CC3)n2)cc1 -7.2% [at 5.6 µM]
Clc1cccc(-c2nc(N3CCN(c4ccccc4)CC3)nc3c2COc2ccccc2-3)c1 -0.5% [at 4.9 µM]
O=C(c1ccccc1)N1CCN(c2nc(-c3ccccc3)c3cc([N+](=O)[O-])ccc3n2)CC1 -6% [at 5.1 µM]
FC(F)(F)c1cc(-c2ccccc2)nc(N2CCN(c3cccc(Cl)c3)CC2)n1 -2.5% [at 5.3 µM]
FC(F)(F)c1cc(-c2ccc(Cl)cc2)nc(N2CCN(C(c3ccccc3)c3ccccc3)CC2)n1 2.8% [at 4.4 µM]
COc1ccc(-c2cc(C(F)(F)F)nc(N3CCN(Cc4ccccc4)CC3)n2)cc1 -2.6% [at 5.2 µM]
O=C(O)/C=C/C(=O)N1CCN(c2nc(-c3ccccc3)c3ccccc3n2)CC1 2.4% [at 5.7 µM]
CC(C)(C)OC(=O)N1CCN(c2nc(-c3ccccc3)c3cc([N+](=O)[O-])ccc3n2)CC1 -8.4% [at 5.1 µM]
COc1ccc(-c2cn3cccnc3n2)cc1NC(=O)c1ccccc1 -4.9% [at 6.5 µM]
CCOC(=O)N1CCN(c2nc(-c3cccc(Cl)c3)c3c(n2)-c2ccccc2OC3)CC1 3.2% [at 4.9 µM]
FC(F)(F)c1cc(-c2ccccc2)nc(N2CCN(C(c3ccccc3)c3ccccc3)CC2)n1 -4.1% [at 4.7 µM]
CCOC(=O)N1CCN(c2nc(-c3cccc(OC)c3)cc(C(F)(F)F)n2)CC1 -33.9%
COc1ccc(-c2cn3cccnc3n2)cc1NC(=O)CCCc1ccccc1 -0.5% [at 5.8 µM]
Cc1ccc2nc(N3CCN(c4ccccc4Cl)CC3)nc(-c3ccccc3)c2c1 -6%
CN1CCN(c2nc(-c3ccccc3)c3cc(Cl)ccc3n2)CC1 6.1% [at 6.6 µM]
Cc1ccc(-c2cc(C(F)F)nc(N3CCN(c4ccccc4)CC3)n2)cc1 -2.2% [at 5.8 µM]
COc1ccc(-c2cn3cccnc3n2)cc1NC(=O)c1ccccc1C(F)(F)F -3.2%
O=C(O)CCCC(=O)N1CCN(c2nc(-c3ccccc3Cl)c3cc(Br)ccc3n2)CC1 1.9% [at 4.3 µM]
COc1ccccc1-c1cc(C(F)(F)F)nc(N2CCN(Cc3ccccc3)CC2)n1 1.1% [at 5.2 µM]
COc1ccc(C2CC(=O)c3cnc(N4CCN(Cc5ccc6c(c5)OCO6)CC4)nc3C2)cc1 (stereo not drawn) 0.4% [at 4.7 µM]
CCC(=O)Nc1cc(-c2cn3cccnc3n2)ccc1OC 5% [at 7.5 µM]
